# Laboratory results published in the supplement of paper PMC8728848.
# The entries come from a sample that favours the strongest signals as a whole.
# Legend:
# Assay in all cases: glycan array binding signal (z-score within array); higher = stronger binding
# Conditions in all cases: glycan notation: IUPAC condensed, linker removed
# Fuc(a1-2)Gal(b1-3)GalNAc = target: Fuc(a1-2)Gal(b1-3)GalNAc
# Method in brief: (§1)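 Glycan array data came from 3228 arrays in the Consortium for Functional Glycomics database, and only arrays with an available protein sequence were kept. Glycan names were put into IUPAC-condensed notation, and columns mapping to the same glycan were averaged. The binding signal is a within-array Z-score, averaged across arrays of one protein sequence run at different concentrations or buffers and across linkers. A negative Z-score can be read as non-binding.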
# [1] = target: Fuc(a1-2)Gal(b1-3)GalNAc(b1-4)[Neu5Ac(a2-3)]Gal(b1-4)Glc
# Method in brief: as §1
# Fuc(a1-2)Gal(b1-4)Glc = target: Fuc(a1-2)Gal(b1-4)Glc
# Method in brief: as §1
# [2] = target: Fuc(a1-2)Gal(b1-4)[Fuc(a1-3)]GlcNAc(b1-3)Gal(b1-4)[Fuc(a1-3)]GlcNAc(b1-3)Gal(b1-4)[Fuc(a1-3)]GlcNAc
# Method in brief: as §1
# [3] = target: Fuc(a1-2)Gal6S(b1-3)GlcNAc6S
# Method in brief: as §1
# [4] = target: Fuc(a1-2)[Gal(a1-3)]Gal(b1-3)GlcNAc
# Method in brief: as §1
# [5] = target: Fuc(a1-2)[Gal(a1-3)]Gal(b1-3)GlcNAc(b1-2)Man(a1-3)[Fuc(a1-2)[Gal(a1-3)]Gal(b1-3)GlcNAc(b1-2)Man(a1-6)]Man(b1-4)GlcNAc(b1-4)[Fuc(a1-6)]GlcNAc
# Method in brief: as §1
# [6] = target: Fuc(a1-2)[Gal(a1-3)]Gal(b1-4)GlcNAc(b1-2)Man(a1-3)[Fuc(a1-2)[Gal(a1-3)]Gal(b1-4)GlcNAc(b1-2)Man(a1-6)]Man(b1-4)GlcNAc(b1-4)GlcNAc
# Method in brief: as §1
# [7] = target: Fuc(a1-2)[GalNAc(a1-3)]Gal(b1-3)GlcNAc(b1-2)Man(a1-3)[Fuc(a1-2)[GalNAc(a1-3)]Gal(b1-3)GlcNAc(b1-2)Man(a1-6)]Man(b1-4)GlcNAc(b1-4)[Fuc(a1-6)]GlcNAc
# Method in brief: as §1
# [8] = target: Fuc(a1-2)[GalNAc(a1-3)]Gal(b1-3)GlcNAc(b1-6)GalNAc
# Method in brief: as §1
# [9] = target: Gal(a1-3)[Gal(a1-4)]Gal(b1-4)GlcNAc
# Method in brief: as §1
# [10] = target: Gal(a1-4)Gal(b1-3)GlcNAc(b1-2)Man(a1-3)[Gal(a1-4)Gal(b1-3)GlcNAc(b1-2)Man(a1-6)]Man(b1-4)GlcNAc(b1-4)GlcNAc
# Method in brief: as §1
# Gal(b1-3)Gal(b1-4)GlcNAc = target: Gal(b1-3)Gal(b1-4)GlcNAc
# Method in brief: as §1
# [11] = target: Gal(b1-3)GlcNAc(b1-2)Man(a1-3)[Gal(b1-3)GlcNAc(b1-2)Man(a1-6)]Man(b1-4)GlcNAc(b1-4)GlcNAc
# Method in brief: as §1
# [12] = target: Gal(b1-3)GlcNAc(b1-3)Gal(b1-4)[Fuc(a1-3)]GlcNAc
# Method in brief: as §1
# [13] = target: Gal(b1-3)GlcNAc(b1-6)[Gal(b1-3)]GalNAc
# Method in brief: as §1
# [14] = target: Gal(b1-4)GlcNAc(b1-2)Man(a1-3)[Gal(b1-4)GlcNAc(b1-2)Man(a1-6)]Man(b1-4)GlcNAc(b1-4)[Fuc(a1-6)]GlcNAc
# Method in brief: as §1
# [15] = target: Gal(b1-4)GlcNAc(b1-2)Man(a1-3)[Gal(b1-4)GlcNAc(b1-2)Man(a1-6)][Gal(b1-4)GlcNAc(b1-4)]Man(b1-4)GlcNAc(b1-4)[Fuc(a1-6)]GlcNAc
# Method in brief: as §1
# [16] = target: Gal(b1-4)GlcNAc(b1-2)Man(a1-3)[Gal(b1-4)GlcNAc(b1-2)Man(a1-6)][GlcNAc(b1-4)]Man(b1-4)GlcNAc(b1-4)[Fuc(a1-6)]GlcNAc
# Method in brief: as §1
# [17] = target: Gal(b1-4)GlcNAc(b1-3)Gal(b1-4)GlcNAc(b1-2)Man(a1-3)[Gal(b1-4)GlcNAc(b1-3)Gal(b1-4)GlcNAc(b1-2)Man(a1-6)]Man(b1-4)GlcNAc(b1-4)[Fuc(a1-6)]GlcNAc
# Method in brief: as §1
# [18] = target: Gal(b1-4)GlcNAc(b1-3)Gal(b1-4)GlcNAc(b1-3)Gal(b1-4)GlcNAc(b1-2)Man(a1-3)[Gal(b1-4)GlcNAc(b1-3)Gal(b1-4)GlcNAc(b1-3)Gal(b1-4)GlcNAc(b1-2)Man(a1-6)]Man(b1-4)GlcNAc(b1-4)GlcNAc
# Method in brief: as §1
# [19] = target: Gal(b1-4)GlcNAc(b1-3)Gal(b1-4)GlcNAc(b1-3)Gal(b1-4)GlcNAc(b1-2)[Gal(b1-4)GlcNAc(b1-3)Gal(b1-4)GlcNAc(b1-3)Gal(b1-4)GlcNAc(b1-6)]Man(a1-6)[Gal(b1-4)GlcNAc(b1-3)Gal(b1-4)GlcNAc(b1-3)Gal(b1-4)GlcNAc(b1-2)Man(a1-3)]Man(b1-4)GlcNAc(b1-4)[Fuc(a1-6)]GlcNAc
# Method in brief: as §1
# [20] = target: Gal(b1-4)GlcNAc(b1-3)Gal(b1-4)GlcNAc(b1-3)Gal(b1-4)GlcNAc(b1-3)Gal(b1-4)GlcNAc(b1-2)Man(a1-3)[Gal(b1-4)GlcNAc(b1-3)Gal(b1-4)GlcNAc(b1-3)Gal(b1-4)GlcNAc(b1-3)Gal(b1-4)GlcNAc(b1-2)Man(a1-6)]Man(b1-4)GlcNAc(b1-4)GlcNAc
# Method in brief: as §1
# [21] = target: Gal(b1-4)GlcNAc(b1-3)Gal(b1-4)GlcNAc(b1-3)Gal(b1-4)GlcNAc(b1-3)Gal(b1-4)GlcNAc(b1-3)Gal(b1-4)GlcNAc(b1-2)Man(a1-3)[Gal(b1-4)GlcNAc(b1-3)Gal(b1-4)GlcNAc(b1-3)Gal(b1-4)GlcNAc(b1-3)Gal(b1-4)GlcNAc(b1-3)Gal(b1-4)GlcNAc(b1-2)Man(a1-6)]Man(b1-4)GlcNAc(b1-4)GlcNAc
# Method in brief: as §1
# [22] = target: Gal3S(b1-4)[Fuc(a1-3)]GlcNAc6S
# Method in brief: as §1
# Gal3S6S(b1-4)GlcNAc = target: Gal3S6S(b1-4)GlcNAc
# Method in brief: as §1
# [23] = target: Glc(a1-6)Glc(a1-6)Glc(a1-6)Glc
# Method in brief: as §1
binder,measurement,setting,value
PX14343G-pdi-535-24-535 (Parabacteroides distasonis) (protein) LDTVPKDQLAPSTTWQTEADAKGFIVGCYKDLLDGNTLLYLDCGSDIGYNNFPWEGFRPWGDGSLSSSNPGQILYDYKSIRKANTFLENVDKVTFSSDAVKANYVAQAKAIRAYKYFLMNWWYGGVPIISSYSSADEAKVERNTEQEVRDYIAKDLDEALAGIAEAPEARGYIAKGAVLAIKMREALYYGDWQKAKDAAKAIIDLKQYELDPDYTNLFKVSGVDSKEIILADQNIETLDGLGTIGQMYNNVDQGWSSIVPTQNLVDMYEMSDGLTKEESKTYDAKHPFANRDPRMAMTILYPGRDWRGDVLNTLDEKLQDGTVNKNFPTYTDNASKSALTWAKYLDPMDQYGDVWSSGACPIVFRYAEVLLTYAEAANELSGPSDEIYGYLNQIRQRVGMGEVDKAKYGTKDKLRELIRRERTVELAGEGLRRADIVRWQEDGKMLAEKVMNGDLLRVTGTINYGESEPTKRAEITGTAVIETRQFSSRNRYLPIPQTSMDKNPNLKQNPGY,glycan array binding signal (z-score),Fuc(a1-2)Gal(b1-3)GalNAc,-1.05
same,glycan array binding signal (z-score),[1],-0.439
same,glycan array binding signal (z-score),Fuc(a1-2)Gal(b1-4)Glc,-0.597
same,glycan array binding signal (z-score),[2],-0.34
same,glycan array binding signal (z-score),[3],0.336
same,glycan array binding signal (z-score),[4],0.064
same,glycan array binding signal (z-score),[5],-0.242
same,glycan array binding signal (z-score),[6],2.43
same,glycan array binding signal (z-score),[7],-1.2
same,glycan array binding signal (z-score),[8],-0.366
same,glycan array binding signal (z-score),[9],2.67
same,glycan array binding signal (z-score),[10],-0.566
same,glycan array binding signal (z-score),Gal(b1-3)Gal(b1-4)GlcNAc,0.673
same,glycan array binding signal (z-score),[11],0.51
same,glycan array binding signal (z-score),[12],-0.53
same,glycan array binding signal (z-score),[13],0.402
same,glycan array binding signal (z-score),[14],-0.363
same,glycan array binding signal (z-score),[15],-0.426
same,glycan array binding signal (z-score),[16],-0.515
same,glycan array binding signal (z-score),[17],2.06
same,glycan array binding signal (z-score),[18],1.65
same,glycan array binding signal (z-score),[19],3.07
same,glycan array binding signal (z-score),[20],0.004
same,glycan array binding signal (z-score),[21],2.76
same,glycan array binding signal (z-score),[22],2.01
same,glycan array binding signal (z-score),Gal3S6S(b1-4)GlcNAc,0.193
same,glycan array binding signal (z-score),[23],0.739
